The source of these data is PubChem BioAssay (NCI).

Compounds without any hit were thinned out: in the full panel of roughly 79,000, 15% have a hit. Values without a mark were called inactive. Active and inactive are the calls of the source. Rule as the data show it: active = growth inhibition above about 70%; inactive = the rest.

The first test in a line: NCI Yeast Anticancer Drug Screen. Data for the rad50 strain (AID 155).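 Also: 0% = growth of vehicle-only cultures of the same strain.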 To be noted: S. cerevisiae rad50 strain growth inhibition; at 50.0 µM; stronger effect = higher value. In short, it runs like this: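 Relative growth inhibition (compound vs vehicle) was measured in yeast with a defined repair-gene alteration.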
On to `CCNCc1cc(Nc2nc(NC3CCC(N(C)C)CC3)c3ccccc3n2)ccc1OC` (configuration not stated), for which the growth inhibition is 2.4%.

In the case of `Cc1cc(C)n2nc3c4ccsc4ncc3c2n1`, the growth inhibition is -5.2%.

With `Cc1c(C(=O)CSc2nc3ccccc3c(=O)n2-c2ccccc2)c(=O)n(-c2ccccc2)n1C`, the growth inhibition was -9.1%.

Turning to `NOCCCCON`, the growth inhibition was -5.05%.

Take `CC12CCC3c4ccc(O)cc4CCC3C1CC(OC1OC(C(=O)O)C(O)C(O)C1O)C2O` (configuration not stated): the growth inhibition was 31.6%.

As for `C=CCOC(=O)CC`, the growth inhibition is 5.95%.

With `COc1cc(NCCCCCNC(C)C)c2ncccc2c1`, the growth inhibition was 48.9%.

Another test is described as follows: NCI Yeast Anticancer Drug Screen. Data for the mec2-1 strain (AID 157). The conditions noted are these: S. cerevisiae mec2-1 strain, at 50.0 µM, stronger effect = higher value. In short, it runs like this:
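Compounds were applied to mec2-1 yeast cells. Their growth was then compared with that of vehicle-treated cultures to give growth inhibition.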
For `CCOC(=O)C1CC(O)c2ccc(Cl)cc2N1` (configuration not stated), the growth inhibition is 10.2%.

In the case of `C1=C(c2ccccc2)OC(c2ccccc2)=C(c2ccccc2)[P+]1(c1ccccc1)c1ccccc1`, the growth inhibition was 99.7% (active).

As to `COc1ccc(N(N=Nc2ccccc2)C(C)=O)cc1`, the growth inhibition was 2%.

Take `CCOC(=O)c1nnn(Cc2ccccc2)c1N`: the growth inhibition is -7.35%.

In the case of `CCCc1nc(N)nc(C(=O)Nc2cccc(C(F)(F)F)c2)c1CC`, the growth inhibition is -19.4%.

Turning to `CCOc1ccccc1NCN1C(=O)c2ccccc2C1=O`, the growth inhibition was -35.1%.

For the compound `COc1cc(C2c3cc4c(cc3OC(N3CCNCC3)C2C)OCO4)cc(OC)c1OC` (configuration not stated), the growth inhibition was -42.8%.

For the compound `C=C(CCCCCCCCC)CC(=O)SCCNC(=O)CCNC(=O)C(O)C(C)(C)COP(=O)(O)OP(=O)(O)OCC1OC(n2cnc3c(N)ncnc32)C(O)C1OP(=O)(O)O` (configuration not stated), the growth inhibition is -14.8%.

As for `CSc1ccc(C(=C=C=C(c2ccc(SC)s2)c2ccc(SC)s2)c2ccc(SC)s2)s1`, the growth inhibition was -19.8%.

As for `COC1=C(OC)C(=O)C(Sc2ccc3ccccc3c2)=C(Cl)C1=O`, the growth inhibition is 94.2% (active).

Take `CCOC(=O)NC(N)=O`: the growth inhibition is -1.45%.

Consider `CC(=O)N1Cc2c(N)ncnc2C1C` (configuration not stated), for which the growth inhibition is -9.45%.

As for `CCC(=O)Oc1ccc(OCc2ccccc2)cc1`, the growth inhibition is -57.8%.

Consider `O=C(O)c1cccc(Br)c1`, for which the growth inhibition is -19.1%.

Regarding `CCOC(=N)c1ccc(C(=N)OCC)cc1`, the growth inhibition is -29.4%.

For the compound `O=P(O)(O)OC1C(OP(=O)(O)O)C(OP(=O)(O)O)C(OP(=O)(O)O)C(OP(=O)(O)O)C1OP(=O)(O)O.[Cu+2]` (configuration not stated), the growth inhibition was -18.8%.

For the compound `Cc1onc(-c2c(F)cccc2Cl)c1-c1ncc(-c2ccc(Cl)cc2)o1`, the growth inhibition is 3.3%.

`CSC1C(OC(=O)c2ccccc2)C(COC(=O)c2ccccc2)OC1n1cnc2ncnc(NC(=O)c3ccccc3)c21` (configuration not stated): the growth inhibition is 20.4%.

As to `CC(NN(C)C(=S)Nc1ccccc1)c1ccccn1` (configuration not stated), the growth inhibition is -7.15%.

Consider `CCOC(=O)C(=O)C(/C(=N/N(C)C)C(=O)Nc1ccc(C)cc1C)c1nc2ccccc2[nH]c1=O` (configuration not stated), for which the growth inhibition is -22.1%.

`CC(=O)c1ccc(N=C2C(=O)Nc3ccccc32)cc1`: the growth inhibition was 15.8%.

Turning to `O=[N+]([O-])c1ccc(-c2nc3ncncc3[nH]2)cc1`, the growth inhibition was -3.25%.

Regarding `Cc1cc(N=Nc2ccc(N(C)C)cc2)ccn1`, the growth inhibition is 7.2%.

In the case of `C1CCC2(CC1)OCCS2`, the growth inhibition was 1.6%.

With `O=C1NC2(CCCC2)C(=O)N2CCCC12` (configuration not stated), the growth inhibition is -17.6%.

Consider `CN(C)/C=N/c1nc2ncn(CCOC(=O)c3ccccc3)c2c(=O)[nH]1`, for which the growth inhibition was -24.6%.

As for `CN(C)/N=C\c1ccc(C(=O)O)cc1`, the growth inhibition was 25.6%.

As to `CCCCCC[n+]1ccc(C(=O)c2ccccc2)cc1`, the growth inhibition was -5.8%.

Take `O=C1NNC2(C(=O)N1)c1ccccc1-c1ccccc12`: the growth inhibition was -19.5%.

Regarding `O=C1NC(=O)C(c2ccc(C(=O)O)cc2)N1` (configuration not stated), the growth inhibition was -10%.

`CCCCCCCCOc1ccc(Cl)cc1`: the growth inhibition is -11.8%.

For the compound `Cc1cccc2c1Oc1ccccc1C2NC(=O)OCCc1ccccc1` (configuration not stated), the growth inhibition is -8.25%.

As to `COc1ccc(C(=O)c2cc(S(=O)(=O)O)c(OC)cc2O)c(O)c1`, the growth inhibition is -35.4%.

As for `CCNCc1cc(Nc2nc(NC3CCC(N(C)C)CC3)c3ccccc3n2)ccc1OC` (configuration not stated), the growth inhibition is 7%.

Regarding `Cc1cc(C)n2nc3c4ccsc4ncc3c2n1`, the growth inhibition was -5.45%.

Take `Cc1c(C(=O)CSc2nc3ccccc3c(=O)n2-c2ccccc2)c(=O)n(-c2ccccc2)n1C`: the growth inhibition was 0.45%.

For the compound `NOCCCCON`, the growth inhibition was -6.8%.

Turning to `CC12CCC3c4ccc(O)cc4CCC3C1CC(OC1OC(C(=O)O)C(O)C(O)C1O)C2O` (configuration not stated), the growth inhibition was 5.9%.

`C=CCOC(=O)CC`: the growth inhibition was -13.2%.

In the case of `COc1cc(NCCCCCNC(C)C)c2ncccc2c1`, the growth inhibition was 20.2%.
